The list is not random: actives were taken first. Their share in the collection is about 18%.
KAT2A inh: inhibitors of human GCN5L2 histone acetyltransferase. Q92830. GCN5L2 HAT assay, ThioGlo1 CoA-SH fluorescence. Potency, µM (doses to about 58.9 µM), most hits filed as inhibitors. 390,000 tested, 0.21% active
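Fluorescence readout, Ex340nm/Em540nm: ThioGlo1 (50uM final) reacts with free CoA thiol released as 20nM GCN5L2 acetylates H3(1-25) peptide (75uM) using acetyl-CoA (70uM). Compound and enzyme sat 15 min beforehand; 20 min room-temperature reaction.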
VDR inh: vitamin D3 receptor (human) inhibition. VDR-SRC2-3 peptide fluorescence polarization, 2 h. P11473. 400,000 tested, 0.93% active. Potency, µM, most hits filed as inhibitors. AID 504847
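The screen uses fluorescence polarization to detect compounds that interfere with recruitment of the SRC2-3 coactivator peptide to VDR; plates are read after 2 h at room temperature.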
PLK1 PBD block: blocks phosphopeptide binding to human PLK1 polo-box domain; AID 720504; P53350; Potency, µM, actives largely listed as inhibitors; 360,000 tested, 2.8% active; Plk1 PBD binding of FITC phosphopeptide, fluorescence polarization; further: series mostly up to about 57 µM; nearly all actives have a fitted effect of over 65% in size
Target sequence (P53350 whole entry, looked up, the tested form may be a part): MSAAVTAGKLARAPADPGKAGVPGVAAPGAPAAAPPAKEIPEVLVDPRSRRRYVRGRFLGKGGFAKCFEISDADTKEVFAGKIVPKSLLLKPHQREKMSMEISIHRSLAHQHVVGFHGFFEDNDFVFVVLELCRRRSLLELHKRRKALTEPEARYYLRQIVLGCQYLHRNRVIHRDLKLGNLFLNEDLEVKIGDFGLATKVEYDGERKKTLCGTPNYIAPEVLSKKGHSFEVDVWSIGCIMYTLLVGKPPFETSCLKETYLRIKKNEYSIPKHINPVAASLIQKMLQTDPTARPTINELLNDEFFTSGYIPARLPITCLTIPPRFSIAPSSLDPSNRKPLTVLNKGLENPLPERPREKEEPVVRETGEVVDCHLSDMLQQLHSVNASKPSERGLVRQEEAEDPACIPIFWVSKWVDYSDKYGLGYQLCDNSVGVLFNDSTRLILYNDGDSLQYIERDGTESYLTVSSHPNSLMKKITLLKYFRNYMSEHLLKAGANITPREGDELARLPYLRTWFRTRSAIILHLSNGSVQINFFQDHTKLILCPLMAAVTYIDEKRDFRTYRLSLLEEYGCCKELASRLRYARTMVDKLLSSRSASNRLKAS
DT40 TDP1 CPT: growth inhibition of DT40 Tdp1-/-;hTDP1 cells with camptothecin (screen for TDP1 inhibitors) | 420,000 tested, 12% active | chicken DT40 Tdp1-/-;hTDP1 cells + 20 nM CPT, ATP luminescence, 48 h | Potency, µM (top dose mostly 46.2 µM), most hits filed as inhibitors; further: nearly all actives have a fitted effect of over 55% in size
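Cell growth measured by CellTiter-Glo luminescence after a minimum 48 h, 37 C compound exposure with 20 nM CPT in Tdp1-knockout DT40 cells stably expressing hTDP1, seeded 400/well; qHTS titration format.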
TDP1 inh: inhibitors of human tyrosyl-DNA phosphodiesterase TDP1; Q9NUW8; recombinant TDP1, AlphaScreen DNA substrate cleavage; Potency, µM (titrated, usually from 130 µM), hits mostly inhibitors; 350,000 tested, 0.28% active; AID 485290; further: nearly all actives have a fitted effect of over 40% in size
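Steps: enzyme plus compound, 15 min RT; add biotin/phosphotyrosine-FITC oligonucleotide (15 nM final), react 5 min; add donor/acceptor beads (10 ug/ml final), 10 min; read AlphaScreen. Tdp1 at 1 nM final.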
TDP1 cell noCPT: qHTS for Inhibitors of human tyrosyl-DNA phosphodiesterase 1 (TDP1): qHTS in cells in absence of CPT; DT40 Tdp1-/- hTDP1 cells, no CPT, ATP luminescence, 48 h; Potency, µM (doses to about 46.2 µM), usual class: inhibitors; 420,000 tested, 15% active; further: nearly all actives have a fitted effect of over 55% in size
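Luminescent ATP content (CellTiter-Glo) served as the growth readout. Knockout chicken DT40 cells expressing human TDP1 were exposed to compounds without camptothecin for a minimum 48 hr at 37 °C.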
A number is an active result; 0 = inactive; ? = inconclusive; - = no result given; ! = a repeat was not active; [ ] = dose if it differs, or a comment. The call rests on the fitted dose curve; in most records, active means well fitted curve in the direction sought with a large enough effect; inconclusive means small, poorly fitted or top-dose-only effect, or another doubt; inactive means no such curve, though single readings can be large; an effect the other way counts as inactive or inconclusive.

SMILES	KAT2A inh	VDR inh	PLK1 PBD block	DT40 TDP1 CPT	TDP1 inh	TDP1 cell noCPT
C[C@@H]1CNC(=O)c2c(C(=O)Nc3cccc(Cl)c3)ncn21	-	-	0	20.6µM	-	20.6µM
C[C@H](N)Cc1cnc[nH]1	0	0	-	0	0	0
COc1ccc(-n2c(SCCN(C)C)nc3ccccc3c2=O)cc1	0	0	0	?	-	?
CC[C@H]1C[C@H]2[C@@H]3CCC4=CC(=O)CC[C@@H]4[C@H]3CC[C@]2(C)[C@H]1O	-	-	-	?	-	0
C[C@]12CC[C@@H](O)CC1=CCC1C2CC[C@@]2(C)C1CC[C@@H]2N (stereo not given in full)	0	0	0	?	0	21µM
COc1ccc(C(=O)N2CCN(c3nc4c(OC)cccc4s3)CC2)cc1OC	0	0	-	18µM	0	15µM
CCOP(=S)(OCC)Oc1ccc([N+](=O)[O-])cc1	-	-	-	-	0	-
COC(=O)C1=C(c2ccc(F)cc2OCc2ccccc2)C[C@@H]2CC[C@H]1N2C(=O)NCCCc1ccccc1	0	0	0	26µM	0	?
CC1CCOC(=O)C=CC=CC(=O)OC2CC3OC4C5OC5(C)C(O)CC4(COC(=O)C1O)C2(C)C31CO1 (stereo not given)	-	0	0	0.15µM	-	0.15µM
COc1ccccc1Sc1ccccc1CC(C)N (stereo not given)	0	0	0	15µM	0	18µM
O=c1cccc2n1CC1CC2CN(c2ncnc3c2cnn3-c2ccc(Cl)cc2)C1 (stereo not given)	0	0	0	0	0	0
O=C(Nc1ccc(F)cc1)OC1CN2CCC1CC2 (stereo not given)	0	0	0	0	0	0
Cc1cccc(C)c1OCc1n[nH]c(=S)n1N	0	0	?	0	0	0
CCOC(=O)[C@]12Cc3cc(OC)ccc3[C@H]1N(CC(=O)OC)C(=O)c1cc(OC)ccc12	-	-	13µM	18µM	-	6.5µM
CCOC(=O)C1=C(C)OC(N)=C(C(=O)OCC)C12C(=O)Nc1ccc(Br)cc12 (stereo not given)	0	0	0	?	0	?
Cc1ccc2c(Cl)cc(Cl)c(O)c2n1	0	0	0	2.91µM!	0	3.26µM!
COc1ccc(C(CNC(=O)c2cc(S(=O)(=O)N3CCCCC3)ccc2C)N2CCCC2)cc1 (stereo not given)	-	0	0	?	-	?
COc1cc(OC)c(OC)cc1C=O	0	0	0	0	0	?
c1ccc(OCc2ccc(CCCN3CCOCC3)cc2)cc1	0	0	0	?	0	21µM
CC(C)CN(CC(C)C)c1ccc(C=C2C(=O)NC(=S)NC2=O)cc1[N+](=O)[O-]	?	35µM	2.7µM	?	0	21µM
Cc1nc(-c2cccc(NC(=O)c3ccc(Cl)c(S(=O)(=O)N4CCCC4)c3)c2)cs1	-	-	0	?	-	8.2µM
CCC1CN2CCc3cc(OC)c(OC)cc3C2CC1CC1NCCc2c1[nH]c1ccc(O)cc21 (stereo not given)	-	0	0	0.146µM	-	0.082µM
C[C@@H]1[C@H]2Cc3ccc(O)cc3[C@]1(C)CCN2C	-	-	-	0	-	0
CCn1cc2nc(SCc3cccc(C(F)(F)F)c3)n(Cc3ccc(OC)cc3)c(=O)c2n1	0	0	-	21µM	0	15µM
C=Cn1ccnc1P(=S)(c1nccn1C=C)C1CCCCC1	0	0	0	?	0	?
SMILES	KAT2A inh	VDR inh	PLK1 PBD block	DT40 TDP1 CPT	TDP1 inh	TDP1 cell noCPT
CCCCC[C@@H](/C=C/C=C\CCCCCCCCCC(=O)O)OO	-	0	-	-	0	-
COC(=O)C1=C(c2cccc(C#N)c2)C[C@@H]2CC[C@H]1N2C(=O)NCCOc1ccccc1Cl	0	0	0	18.4µM	0	16.4µM
CCOC(=O)CC(NC(=O)C(Cc1ccc(N(CCCl)CCCl)cc1)NC(C)=O)C(=O)OCC (stereo not given)	0	?	6µM	1.5µM	0	0.52µM
C=CCn1c(O)c(C(C)=NC2CCN(Cc3ccccc3)CC2)c(=O)[nH]c1=O	0	?	0	0	-	0
O=c1c2ccccc2nc(/C=C/c2ccccc2)n1-c1ccccc1F	0	0	-	?	0	?
Cc1ncc(CN2CCCC(C(=O)c3cccc(OC(C)C)c3)C2)s1 (stereo not given)	20µM	0	0	?	0	?
C(#CCN1CCCCC1)CN1CCCCC1	-	-	0	0	-	0
CCN(CC)c1ccc(CNCCc2ccccc2F)cc1	0	0	0	?	0	16µM
CCCCCN1C(=O)c2cc(OC)ccc2[C@@]2(C(=O)OCC)Cc3cc(OC)ccc3[C@@H]12	-	-	4.7µM	10µM	-	5.2µM
CCCCOP(=O)(OCCCC)C(Nc1ccc(C(=O)OCC)cc1)c1ccncc1 (stereo not given)	0	0	0	?	-	12µM
CC(C)C(C)/C=C/C(C)C1CCC2C3=CC=C4CC(O)CCC4(C)C3CCC21C (stereo not given)	0	?	-	0	0	0
Cc1ccc(C)c(N2CCN(c3ncnc4onc(C)c34)CC2)c1	0	0	-	?	0	13µM
CCNC(=O)[C@@H]1O[C@@H](n2cnc3c(N)ncnc32)[C@H](O)[C@H]1O	0[0.501 µM]	0	-	?	0	?
c1cnc(N2CC3(CCNCC3)C2)nc1	0	0	-	0	-	0

Screens as filed in PubChem.
